Test results from PubChem BioAssay (NCATS).
Results filed as inconclusive are left out. A number with no mark means an inactive call. Calls of active or inactive are those of the source. Calls follow the shape of the dose curve; as a rule, active = well fitted curve in the direction sought with a large enough effect; inconclusive = small, poorly fitted or top-dose-only effect, or another doubt; inactive = no such curve, though single readings can be large; an effect the other way counts as inactive or inconclusive.

Assay: qHTS for differential inhibitors of proliferation of Plasmodium falciparum line GB4 (AID 1816);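 also: parasite growth measured after 72 h incubation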; also: potency is read from the fitted curve at half-maximal effect;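 as to activity change, negative = inhibition: 0% = vehicle DMSO and -100% = reference inhibitor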
Settings: Potency: Plasmodium falciparum GB4 proliferation inhibition; series mostly up to 28.7 µM; activity change, negative = inhibition: at the top concentration

Row | SMILES | activity change, negative = inhibition | Potency
1 | CN(C)CCCCSC(=N)N | -15.8% | 
2 | Cn1cnc2c(NC3CCCC3)ncnc21 | -29.2% | 
3 | NC(CCC(=O)NCS(=O)(=O)O)C(=O)O (configuration not stated) | -4.81% | 
4 | O=C(OCCN1CCCCC1)c1c[nH]c2ccccc12 |  | 10 µM (active)

Assay: qHTS for differential inhibitors of proliferation of Plasmodium falciparum line 3D7 (AID 1876);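 also: parasite growth measured after three days of culture; 0% = vehicle wells and -100% = reference inhibitor wells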
Settings: P. falciparum 3D7 proliferation inhibition; series mostly up to 28.7 µM; activity, negative = inhibition: at the top concentration

Row | SMILES | activity, negative = inhibition
5 | CC(N)=NCc1cccc(CN)c1 | -8.53%
6 | O=C(O)c1cc(=O)c2ccc(Cl)cc2[nH]1 | -2.15%
7 | CCCn1c(=O)c2[nH]c(-c3ccc(OCC(=O)Nc4ccc(C#N)cc4)cc3)nc2n(CCC)c1=O | -1.44%
8 | CN(C)CCCCSC(=N)N | -4.18%
9 | NC(CCC(=O)NCS(=O)(=O)O)C(=O)O (configuration not stated) | -4.77%
10 | O=C(OCCN1CCCCC1)c1c[nH]c2ccccc12 | 4.99%

Assay: qHTS for differential inhibitors of proliferation of Plasmodium falciparum line D10 (AID 1877);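 also: parasites grown with compound for 72 h before DNA staining; plate controls were vehicle wells for no effect and reference inhibitor wells for full effect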
Settings: series mostly up to 28.7 µM; activity change, negative = inhibition: at the top concentration

Row | SMILES | activity change, negative = inhibition
11 | CC(N)=NCc1cccc(CN)c1 | -14.9%
12 | O=C(O)c1cc(=O)c2ccc(Cl)cc2[nH]1 | -24.1%
13 | CCCn1c(=O)c2[nH]c(-c3ccc(OCC(=O)Nc4ccc(C#N)cc4)cc3)nc2n(CCC)c1=O | -5.41%
14 | CN(C)CCCCSC(=N)N | 0.148%
15 | Cn1cnc2c(NC3CCCC3)ncnc21 | -13.9%
16 | NC(CCC(=O)NCS(=O)(=O)O)C(=O)O (configuration not stated) | 4.9%
17 | O=C(OCCN1CCCCC1)c1c[nH]c2ccccc12 | -7.27%

Assay: qHTS for differential inhibitors of proliferation of Plasmodium falciparum line Dd2 (AID 1882);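 also: plate controls were DMSO vehicle for no effect and 0.29 µM artemisinin for full effect; nearly all actives have a fitted effect of over 65% in size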
Settings: Potency: Plasmodium falciparum Dd2 proliferation inhibition; series mostly up to 28.7 µM; activity change, negative = inhibition: at the top concentration
Summary of the method: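 Dd2-infected erythrocytes (0.3% parasitemia, 2.5% hematocrit final) incubated with compound 72 h at 37 C, 5% CO2; lysed with saponin/Triton buffer containing SYBR Green I, incubated overnight in the dark, then read by fluorescence (485/535 nm). Normalized to 0.29 uM artemisinin and DMSO.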

Row | SMILES | activity change, negative = inhibition
18 | CC(N)=NCc1cccc(CN)c1 | -12.2%
19 | O=C(O)c1cc(=O)c2ccc(Cl)cc2[nH]1 | -2.21%
20 | NCCCCCCNS(=O)(=O)c1cccc2c(Cl)cccc12 | -0.423%
21 | CCCn1c(=O)c2[nH]c(-c3ccc(OCC(=O)Nc4ccc(C#N)cc4)cc3)nc2n(CCC)c1=O | -3.36%
22 | CN(C)CCCCSC(=N)N | -1.08%
23 | Cn1cnc2c(NC3CCCC3)ncnc21 | -8.67%
24 | NC(CCC(=O)NCS(=O)(=O)O)C(=O)O (configuration not stated) | 4.18%
25 | O=C(OCCN1CCCCC1)c1c[nH]c2ccccc12 | -23.8%

Assay: qHTS for differential inhibitors of proliferation of Plasmodium falciparum line W2 (AID 1883);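 also: parasites grown with compound for 72 h before lysis and staining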; also: potency is read from the fitted curve at half-maximal effect;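 as to activity change, negative = inhibition: 0% = vehicle wells and -100% = control inhibitor wells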
Settings: Potency: Plasmodium falciparum W2 proliferation inhibition; series mostly up to 28.7 µM; activity change, negative = inhibition: at the top concentration

Row | SMILES | activity change, negative = inhibition | Potency
26 | O=C(O)c1cc(=O)c2ccc(Cl)cc2[nH]1 | -17.6% | 
27 | NCCCCCCNS(=O)(=O)c1cccc2c(Cl)cccc12 |  | 12.6 µM (active)
28 | CCCn1c(=O)c2[nH]c(-c3ccc(OCC(=O)Nc4ccc(C#N)cc4)cc3)nc2n(CCC)c1=O | -7.47% | 
29 | CN(C)CCCCSC(=N)N | -14.5% | 
30 | NC(CCC(=O)NCS(=O)(=O)O)C(=O)O (configuration not stated) | -10.5% | 
31 | O=C(OCCN1CCCCC1)c1c[nH]c2ccccc12 |  | 8.91 µM (active)

Assay: qHTS for differential inhibitors of proliferation of Plasmodium falciparum line HB3 (AID 1886);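 also: parasites grown with compound for 72 h before SYBR Green readout; plate controls were vehicle for no effect and reference inhibitor for full effect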
Settings: Potency: Plasmodium falciparum HB3 proliferation inhibition; series mostly up to 28.7 µM; activity change, negative = inhibition: at the top concentration

Row | SMILES | activity change, negative = inhibition
32 | CC(N)=NCc1cccc(CN)c1 | -10.8%
33 | O=C(O)c1cc(=O)c2ccc(Cl)cc2[nH]1 | -9.6%
34 | CCCn1c(=O)c2[nH]c(-c3ccc(OCC(=O)Nc4ccc(C#N)cc4)cc3)nc2n(CCC)c1=O | -8.1%
35 | CN(C)CCCCSC(=N)N | -6.67%
36 | NC(CCC(=O)NCS(=O)(=O)O)C(=O)O (configuration not stated) | -2.11%
37 | O=C(OCCN1CCCCC1)c1c[nH]c2ccccc12 | -13.9%
